In PubChem BioAssay (NCI) one finds growth data, which are given here for 38 compounds.

SMILES strings stand for the structures. The panel holds about 83,000 compounds, 20% with a hit somewhere; the sample as a whole holds those more often.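 96-well plates, one dose, 48 hours. Percent growth reported; active if below 10.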 Active and inactive are the calls of the source.

One assay deals with SF-268 CNS. Nature of the assay: NCI-60 one-dose screen, 48 h (100 = growth as untreated, 0 = no growth, -100 = all killed). Conditions: 10 µM unless noted.
In the case of `Cc1ccc(Cl)cc1NC(=O)c1cc2ccccc2cc1O`, the growth is 9.58% (active).

`COc1ccc(NC(=O)CSc2nc(C)c(C(C)=O)n2-c2ccc([N+](=O)[O-])cc2)cc1`: the growth is 108% (inactive).

As for `O=C(NC(Cc1nnc2n(Cc3ccccc3)c(=O)c3c4c(sc3n12)CCCC4)c1ccc(Cl)cc1)c1ccccc1` (stereo unspecified), the growth was 102% (inactive).

For `COc1cc(C2CC(=O)Nc3c2c(C)nn3-c2nc3ccccc3[nH]2)c(OC)c(OC)c1OC` (stereo unspecified), the growth is 50.9% (inactive).

In the case of `Cn1c(-c2c(N)n(Cc3ccc(C(F)(F)F)cc3)c3nc(C#N)c(C#N)nc23)nc2ccccc21`, the growth was 43.3% (inactive).

Take `N#Cc1c(-c2ccccc2)cc(-c2ccc(Nc3nc(Nc4ccc(F)cc4)nc(Nc4ccc(F)cc4)n3)cc2)nc1N`: the growth is 96.1% (inactive).

`Cc1c(O)cc(-c2cnc(N/N=C\c3ccc(Cl)cc3)s2)c(O)c1C`: the growth is 92.4% (inactive).

For `COc1ccc2c(c1)O/C(=C\c1cccc(OCC(=O)Nc3nc4ccccc4s3)c1)C2=O`, the growth was 24.2% (inactive).

For `Cn1c2c(c3ccc(Cl)c(Cl)c31)C(C#N)C1(CCNCC1)NC2=O` (stereo unspecified), the growth is 48.6% (inactive).

With `COc1ccc(C2=NN(C(=O)c3cc(OC)c(OC)c(OC)c3)C(c3ccc(Cl)cc3)C2)cc1OC` (stereo unspecified), the growth is 37.6% (inactive).

Regarding `CCN(CC)CCN1CC(O)=C(c2nc(-c3ccc(Cl)cc3)cs2)C1=N`, the growth is 4.19% (active).

In the case of `C=C(C)[C@@H]1CC=C2c3sc(-c4ccc(C)cc4)nc3C[C@@H](C)[C@]2(C)C1`, the growth was 99.7% (inactive).

In the case of `COC(=O)c1c2c(c[n+]([O-])c1C)C(=O)C=CC2=O`, the growth is 68.7% (inactive).

Regarding `COc1ccc(NC(=O)CSc2nnc(-c3cc(-c4ccccc4)nc4ccccc34)n2-c2ccccc2)cc1`, the growth is 90.8% (inactive).

As to `COc1cc(C2CC(=O)Nc3c2c(C)nn3-c2nc3ccccc3[nH]2)cc2c1OCC(=O)N2` (stereo unspecified), the growth was 48.8% (inactive).

`Cc1cc(Cl)nc(NCc2cc(Nc3ccnc4cc(Cl)ccc34)ccc2F)n1`: the growth was 58.2% (inactive).

As for `COc1ccc2c(c1)[nH]c(=O)c1c3cccnc3cn21`, the growth is 27.3% (inactive).

For the compound `Cc1ccc(Cc2cnc(NC(=O)c3ccc4noc(-c5ccccc5)c4c3)s2)cc1`, the growth was 98.9% (inactive).

On to `CC1=CN2C(=O)C3C4=C(CCCC4)SC3N=C2CN1c1c(C)cccc1C` (stereo unspecified), for which the growth was 89.1% (inactive).

On to `Cc1ccc2[nH]c(=O)c3c(c2c1)OC(N)=C(C#N)C31c2cc(Br)ccc2-c2ccc(Br)cc21`, for which the growth was 78% (inactive).

Regarding `CS(=O)(=O)c1ccc(Nc2nc(N[C@H]3CCCC[C@H]3N)nc3cc[nH]c(=O)c23)cc1`, the growth is -22.8% (active).

For the compound `O=C(NCCCNc1cc(-c2cn(-c3ccccc3)nc2-c2cccc(O)c2)ccn1)c1cccc(O)c1`, the growth was 63.8% (inactive).

`COc1ccc(C(=O)COc2ccc(/C=C3\Oc4ccccc4C3=O)cc2)cc1`: the growth is 108% (inactive).

Take `Cc1ccc(C2SCC(=O)N2Cc2ccccc2)cc1` (stereo unspecified): the growth was 115% (inactive).

Take `Cc1cccc(Cc2cnc(NC(=O)/C=C/c3ccco3)s2)c1`: the growth was 49.4% (inactive).

With `CN(C)CCNc1nc2ccccc2c2c1c1c(n2Cc2ccccc2)-c2ccccc2C1=O`, the growth was -81.9% (active).

Take `Cc1occc1-c1n[nH]c(=S)n1N1C(=O)CSC1=S`: the growth is 97% (inactive).

With `Cc1cccc(NC(=O)CSc2nc3ccccc3[nH]2)c1`, the growth is 95.2% (inactive).

With `Cc1ccccc1NC(=O)N/C(N)=N/c1nc(C)c(C)s1`, the growth is 59.5% (inactive).

In the case of `NNC(=O)c1nc(N)n(-c2ccc(S(N)(=O)=O)cc2)n1`, the growth was 93.3% (inactive).

With `COc1cc(CCC[P+](c2ccccc2)(c2ccccc2)c2ccccc2)cc2c1OCO2`, the growth is 26.1% (inactive).

As to `O=C1/C(=C2/C=Nc3ccccc32)N(O)c2ccccc21`, the growth is 76% (inactive).

As to `COc1ccccc1N1C(=O)/C(=C/C2=Cc3ccccc3OC2)SC1=S`, the growth is 109% (inactive).

As to `C=CCn1c(C)nc2cc(Nc3nc(Cl)nc4ccccc34)ccc21`, the growth was 89.9% (inactive).

In the case of `COc1cc(/C=C/C(=O)c2c(C)nc3ccccc3c2C)ccc1OCCCN1CCN(C(=O)c2ccco2)CC1`, the growth is 87.4% (inactive).

On to `Cn1cc(-c2csc(-c3ccccc3)n2)c2cccnc21`, for which the growth was -18.3% [100 µM] (active).

Consider `N=C(N)c1ccc(-c2ccc(-c3cncc4ccccc34)s2)s1`, for which the growth is -71.5% (active).

Turning to `CC(C)CC(NC(=O)CN(Cc1ccccc1)S(C)(=O)=O)C(=O)O` (stereo unspecified), the growth is 109% (inactive).

Another assay deals with SF-295 CNS. The description is as above. Particulars: 10 µM unless noted.
Turning to `Cc1ccc(Cl)cc1NC(=O)c1cc2ccccc2cc1O`, the growth is -9.44% (active).

Turning to `COc1ccc(NC(=O)CSc2nc(C)c(C(C)=O)n2-c2ccc([N+](=O)[O-])cc2)cc1`, the growth was 89% (inactive).

For `O=C(NC(Cc1nnc2n(Cc3ccccc3)c(=O)c3c4c(sc3n12)CCCC4)c1ccc(Cl)cc1)c1ccccc1` (stereo unspecified), the growth is 71.7% (inactive).

Regarding `COc1cc(C2CC(=O)Nc3c2c(C)nn3-c2nc3ccccc3[nH]2)c(OC)c(OC)c1OC` (stereo unspecified), the growth is 19.8% (inactive).

In the case of `Cn1c(-c2c(N)n(Cc3ccc(C(F)(F)F)cc3)c3nc(C#N)c(C#N)nc23)nc2ccccc21`, the growth was -27.5% (active).

As to `N#Cc1c(-c2ccccc2)cc(-c2ccc(Nc3nc(Nc4ccc(F)cc4)nc(Nc4ccc(F)cc4)n3)cc2)nc1N`, the growth was 65% (inactive).

For the compound `Cc1c(O)cc(-c2cnc(N/N=C\c3ccc(Cl)cc3)s2)c(O)c1C`, the growth is 99.9% (inactive).

Turning to `COc1ccc2c(c1)O/C(=C\c1cccc(OCC(=O)Nc3nc4ccccc4s3)c1)C2=O`, the growth is 99.7% (inactive).

Turning to `Cn1c2c(c3ccc(Cl)c(Cl)c31)C(C#N)C1(CCNCC1)NC2=O` (stereo unspecified), the growth is 58.3% (inactive).

Regarding `COc1ccc(C2=NN(C(=O)c3cc(OC)c(OC)c(OC)c3)C(c3ccc(Cl)cc3)C2)cc1OC` (stereo unspecified), the growth was -4.6% (active).

As to `CCN(CC)CCN1CC(O)=C(c2nc(-c3ccc(Cl)cc3)cs2)C1=N`, the growth was 24% (inactive).

With `C=C(C)[C@@H]1CC=C2c3sc(-c4ccc(C)cc4)nc3C[C@@H](C)[C@]2(C)C1`, the growth was 104% (inactive).

For `COC(=O)c1c2c(c[n+]([O-])c1C)C(=O)C=CC2=O`, the growth was 103% (inactive).

For `COc1ccc(NC(=O)CSc2nnc(-c3cc(-c4ccccc4)nc4ccccc34)n2-c2ccccc2)cc1`, the growth is 97.4% (inactive).

Regarding `COc1cc(C2CC(=O)Nc3c2c(C)nn3-c2nc3ccccc3[nH]2)cc2c1OCC(=O)N2` (stereo unspecified), the growth was 19.1% (inactive).

As for `Cc1cc(Cl)nc(NCc2cc(Nc3ccnc4cc(Cl)ccc34)ccc2F)n1`, the growth is 69.5% (inactive).

For the compound `COc1ccc2c(c1)[nH]c(=O)c1c3cccnc3cn21`, the growth is -6.51% (active).

`Cc1ccc(Cc2cnc(NC(=O)c3ccc4noc(-c5ccccc5)c4c3)s2)cc1`: the growth is 95.9% (inactive).

On to `CC1=CN2C(=O)C3C4=C(CCCC4)SC3N=C2CN1c1c(C)cccc1C` (stereo unspecified), for which the growth was 81.6% (inactive).

Regarding `Cc1ccc2[nH]c(=O)c3c(c2c1)OC(N)=C(C#N)C31c2cc(Br)ccc2-c2ccc(Br)cc21`, the growth is 70.1% (inactive).

With `CS(=O)(=O)c1ccc(Nc2nc(N[C@H]3CCCC[C@H]3N)nc3cc[nH]c(=O)c23)cc1`, the growth was 31.4% (inactive).

On to `O=C(NCCCNc1cc(-c2cn(-c3ccccc3)nc2-c2cccc(O)c2)ccn1)c1cccc(O)c1`, for which the growth is 83.3% (inactive).

Regarding `COc1ccc(C(=O)COc2ccc(/C=C3\Oc4ccccc4C3=O)cc2)cc1`, the growth was 172% (inactive).

In the case of `Cc1ccc(C2SCC(=O)N2Cc2ccccc2)cc1` (stereo unspecified), the growth was 95% (inactive).

For `Cc1cccc(Cc2cnc(NC(=O)/C=C/c3ccco3)s2)c1`, the growth was 6.75% (active).

Turning to `CN(C)CCNc1nc2ccccc2c2c1c1c(n2Cc2ccccc2)-c2ccccc2C1=O`, the growth was -77.3% (active).

`Cc1occc1-c1n[nH]c(=S)n1N1C(=O)CSC1=S`: the growth was 101% (inactive).

`Cc1cccc(NC(=O)CSc2nc3ccccc3[nH]2)c1`: the growth was 105% (inactive).

As to `Cc1ccccc1NC(=O)N/C(N)=N/c1nc(C)c(C)s1`, the growth was 8.66% (active).

For the compound `NNC(=O)c1nc(N)n(-c2ccc(S(N)(=O)=O)cc2)n1`, the growth was 109% (inactive).

Consider `COc1cc(CCC[P+](c2ccccc2)(c2ccccc2)c2ccccc2)cc2c1OCO2`, for which the growth is 68.6% (inactive).

For `O=C1/C(=C2/C=Nc3ccccc32)N(O)c2ccccc21`, the growth is 71% (inactive).

Consider `COc1ccccc1N1C(=O)/C(=C/C2=Cc3ccccc3OC2)SC1=S`, for which the growth was 91.5% (inactive).

With `C=CCn1c(C)nc2cc(Nc3nc(Cl)nc4ccccc34)ccc21`, the growth is 84.8% (inactive).

Consider `COc1cc(/C=C/C(=O)c2c(C)nc3ccccc3c2C)ccc1OCCCN1CCN(C(=O)c2ccco2)CC1`, for which the growth is 78.3% (inactive).

`Cn1cc(-c2csc(-c3ccccc3)n2)c2cccnc21`: the growth was -47.2% [100 µM] (active).

On to `N=C(N)c1ccc(-c2ccc(-c3cncc4ccccc34)s2)s1`, for which the growth was -81.3% (active).

Turning to `CC(C)CC(NC(=O)CN(Cc1ccccc1)S(C)(=O)=O)C(=O)O` (stereo unspecified), the growth is 96.4% (inactive).
